Assay outcomes as filed in PubChem.
In the library only some 2.1% were active in any assay of this set; here they are far more common.
EP2 antag – inhibitors of human EP2 prostaglandin E2 receptor. 260,000 tested, 0.52% active. C6 glioma cells expressing human EP2, cAMP TR-FRET; cells stimulated with saturating PGE2. AID 1422. inhibition, % at 25 µM;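 active = percent inhibition above 40 after rounding to a whole number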;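 also: rat C6 glioma host cells with rolipram phosphodiesterase inhibitor present; the protocol text gives 20 µM as final concentration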
Target sequence (P43116 whole entry, looked up): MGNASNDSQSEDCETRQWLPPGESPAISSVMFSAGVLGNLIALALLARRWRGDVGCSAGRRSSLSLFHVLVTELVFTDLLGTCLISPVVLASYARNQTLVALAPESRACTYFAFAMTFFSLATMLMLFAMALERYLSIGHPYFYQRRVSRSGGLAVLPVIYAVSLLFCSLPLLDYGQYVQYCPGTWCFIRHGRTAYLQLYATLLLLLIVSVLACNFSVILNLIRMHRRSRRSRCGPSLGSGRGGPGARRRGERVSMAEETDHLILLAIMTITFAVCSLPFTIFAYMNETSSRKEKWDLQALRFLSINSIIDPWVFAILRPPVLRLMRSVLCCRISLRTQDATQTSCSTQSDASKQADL
EP2 mod – modulates human prostaglandin E2 receptor EP2 signaling | EP2-expressing cells, cAMP HTRF FRET, PGE2 co-stimulation | 260,000 tested, 0.83% active | induction, % at 25 µM | P43116;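 active = compounds whose cAMP rise, as percent of the full-agonist control response, exceeds 60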;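 also: rat C6 glioma line stably carrying human EP2 under a CMV promoter; the protocol text gives 20 µM as final concentration; 100% = response of wells given 1 µM PGE2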
CHT allo act – allosterically activates the human high affinity choline transporter; Q9GZV3; CHT-expressing cells, membrane potential dye, choline EC20; hits give high values; LV-AA mutant CHT in HEK293 cells; 310,000 tested, 0.49% active; B-score at 10 µM;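 active = initial fluorescence not abnormally high and integrated response B-score, plate-corrected, over 3 SD above library mean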
CHT inh – human CHT choline transport inhibition; Q9GZV3; AID 488975; B-score at 10 µM; 310,000 tested, 0.86% active; CHT-expressing cells, membrane potential dye, choline response; hits give low values;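 active = B-score over 3 SD under the library average, and starting fluorescence ratio not unusually high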;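 also: choline stimulus applied at its EC90 after an EC20 pre-addition; B-score computed on integrated fluorescence ratio after choline addition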
EP2 cAMP induct – human EP2 receptor cAMP induction, negative in counter-screens; 1,300 tested, 47% active; C6 glioma EP2 cells, cAMP HTRF induction; plus low (about EC15) PGE2 agonist; shares compounds with EP2 mod; AID 1080; calls only at 20 µM (by protocol);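 active = cAMP induction above 50% in the main assay while under 30% in all four parallel counter assays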;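 also: rat C6 glioma cells stably expressing human EP2 receptor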
An asterisk follows results filed as active; i = inactive; . = no result given; + = active, no number.

SMILES	EP2 antag	EP2 mod	CHT allo act	CHT inh	EP2 cAMP induct
COc1cccc(NC(=O)c2sc(NC(=O)COc3ccccc3)nc2C)c1	20	-57	.	.	.
Cc1cc(SCC(=O)Nc2cccnc2Cl)nc2ccccc12	4	67*	i	i	i
O=c1cc(N2CCCCC2)c(-c2ccccc2)nn1Cc1cccc(Cl)c1	7	81*	i	i	+
O=C(Nc1cc(C(F)(F)F)ccc1-n1cncn1)c1ccc(-c2ccccc2)cc1	6	66*	i	i	+
CSc1nc(Sc2ccccc2)c2ccccc2n1	14	79*	i	i	i
CC(=O)Nc1ccc(S(=O)(=O)Nc2nc3ccccc3nc2Nc2ccc3ccccc3c2)cc1	6	-12	i	i	.
Cc1nn(CC(=O)NCCc2cccc(F)c2)c(=O)c2cc3occc3n12	4	-41	.	.	.
Cc1cccc(CCN(C(=O)c2csnn2)C(C(=O)NC(C)(C)C)c2ccco2)c1 (configuration not stated)	7	-29	.	.	.
Cc1onc(-c2c(F)cccc2Cl)c1C(=O)OCn1nnc2ccccc2c1=O	7	77*	i	i	i
CCC(=O)Nc1ccc(NC(=O)CSc2nnc(-c3ccc(O)cc3)n2CC)cc1	13	-19	.	.	.
N#CCSc1nc2sc3c(c2c(=O)n1C1CCCCC1)CCCC3	16	73*	i	i	+
CCCCc1ccc(-n2c(Cc3cccs3)n[nH]c2=S)cc1	9	71*	i	i	+
COc1ccc([C@@H]2C[C@H](OC(=O)c3cccnc3)C(=O)N2C)cc1	5	18	.	.	.
O=C(c1ccc(S(=O)(=O)N2CCOCC2)cc1)N1CCc2ccccc2C1	8	2	i	i	.
O=C(NCc1ccco1)C(c1ccco1)N(C(=O)Cn1nnc2ccccc21)c1cccc(Cl)c1 (configuration not stated)	5	9	.	.	.
O=C(O)c1ccc(N/N=C/C=C/c2ccc([N+](=O)[O-])o2)cc1	.	.	i	i	.
O=C(NC1CCCC1)C(c1ccco1)N(Cc1cccs1)C(=O)c1ccco1 (configuration not stated)	9	-6	.	.	.
COc1ccc2cc(C)c3nn(CC(=O)N4CCCCCC4)c(=O)n3c2c1	5	-96	.	.	.
Cc1ccc(C(=O)Nc2ccc(N3CCN(C(=O)c4cccs4)CC3)cc2)c(C)c1	11	23	.	.	.
Cc1ccccc1C(=O)Nc1ccccc1N1CCCCC1	7	60	i	i	+
CCOc1ccccc1N1CCN(C2=C(NS(=O)(=O)c3cccs3)C(=O)c3ccccc3C2=O)CC1	20	-22	i	i	.
COc1ccccc1S(=O)(=O)Cc1ccc(C(=O)N2CCN(c3ccc(C)cc3)C(C)C2)o1 (configuration not stated)	19	-18	i	i	.
COC(=O)c1ccccc1NC(=O)CSc1nnc(Cn2cnc3ccccc32)n1C	12	14	.	.	.
CC(C)CNC(=O)C(=O)NNC(=O)c1ccco1	9	57	i	i	i
Cc1cc(C)c(C)c(Cn2c(CO)nc3ccccc32)c1C	5	80*	i	i	+
SMILES	EP2 antag	EP2 mod	CHT allo act	CHT inh	EP2 cAMP induct
COc1ccc2cc(CN(Cc3ccco3)C(c3nnnn3C3CCCCC3)C(C)C)c(=O)[nH]c2c1 (configuration not stated)	11	66*	i	i	+
COc1ccc(N(Cc2ccccc2)S(=O)(=O)c2ccc(C)cc2)cc1	4	69*	i	i	+
O=c1c2c(n3cnnc3n1C1CCCCC1)-c1ccccc1CC21CCCCC1	9	68*	i	i	+
COc1ccc(-c2nc3c(c(=O)[nH]c(=O)n3Cc3ccccc3)n2Cc2ccccc2)cc1	4	74*	i	i	+
Clc1ccc(-c2nn3c(-c4ccccc4)nnc3s2)cc1	5	73*	i	i	+
O=c1c2ccccc2c2ccccc2c(=O)n1Cc1ccco1	4	84*	i	i	i
COc1ccc(NC(=O)CSc2nc3cc4c(cc3cc2C)OCO4)cc1	16	-95	.	.	.
CC1=CC(C)(C)N2C(=O)C3(NCCc4c3[nH]c3ccccc43)c3cc(C)cc1c32 (configuration not stated)	4	-16	i	i	.
Cc1ccc(NC(=O)C(c2ccccc2)C2CCCC2)cc1 (configuration not stated)	5	3	.	.	.
C[C@H](CCC(=O)O)[C@@H]1CC[C@@H]2[C@H]3CC[C@@H]4C[C@H](O)CC[C@@]4(C)[C@@H]3CC[C@]21C	35	51	.	.	i
Cc1ccccc1Cn1c(-c2cncs2)nc2ccccc21	16	68*	i	i	i
CC(C)C1COC(c2cccn2Cc2ccccc2Cl)=N1 (configuration not stated)	7	68*	i	i	i
CCOC(=O)C1(CCc2ccccc2)CCN(Cc2ccc(C(=O)OC)cc2)CC1	.	.	i	i	.
Cc1ccccc1NC(=O)CSc1nc(COc2ccccc2)nc2ccccc12	7	85*	i	i	i
COc1ccc(-n2c(-c3cccc(OC)c3)nc(=S)c3c2CCCC3)cc1	18	77*	i	i	i
CC(=O)NC1(c2ccc(F)cc2)CCN(Cc2cccc(-n3nc(C)cc3C)c2)CC1	10	-41	.	.	.
COc1cccc(NC(=O)CSc2nc3ncccc3[nH]2)c1	6	-22	.	.	.
Cc1cc(C)c(S(=O)(=O)O)c(C)n1	12	77*	i	i	i
COC(=O)c1ccc(C2NC(=O)C(O)=C2C(=O)c2ccco2)cc1 (configuration not stated)	6	5	.	.	.
CCC(C)Nc1nc2c(c(=O)[nH]c(=O)n2C)n1CCCc1ccccc1 (configuration not stated)	8	1	i	i	.
CCOC(=O)c1c(C)[nH]c(C=O)c1Cc1cccc(Cl)c1	7	69*	i	i	i
COC(=O)c1c(NC(NC(=O)C(C)C)C(Cl)(Cl)Cl)sc2c1CCCC2 (configuration not stated)	4	56	i	i	i
O=c1[nH]c2ccc(Br)cc2c(-c2ccccc2)c1N1CCOCC1	.	78*	i	i	i
COc1ccc(C(=O)Nc2ccccc2N2CCCCC2)cc1[N+](=O)[O-]	5	52	i	i	+
OC(COc1ccccc1)Cn1c2ccccc2c2ccccc21 (configuration not stated)	11	71*	i	i	+
CCOc1ccc(-n2nc3c(=S)[nH]nc(C)c3c2C)cc1	21	66*	i	i	i
O=C(c1ccc2c(c1)OCCO2)N1CCC[C@H]1Cn1nc(-c2ccc(F)cc2)ccc1=O	.	-13	.	.	.
O=C(CSc1nnc(-c2cc3ccccc3cc2O)n1Cc1ccco1)c1ccc(F)cc1	3	50	i	i	i
